Laboratory results from the supplement of paper PMC9492666.

Columns and labels:
HCC1937 = assay: relative cell viability, compound + erastin, vs DMSO (fraction of DMSO control); higher = less growth inhibition; details: 72 h
MDA-MB-231 = assay: as above; details: 72 h
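Note: viability read by CCK-8 kit in 96-well plates, part of a combination screen pairing lipid-metabolism-targeting compounds with erastin.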

Cc1nc2ccc(NCc3cccc(C(F)(F)F)c3)cc2n(CCNC(=O)CO)c1=O + CCOc1ccccc1-n1c(C(C)N2CCN(C(=O)COc3ccc(Cl)cc3)CC2)nc2ccccc2c1=O [erastin]
relative cell viability (HCC1937): 0.618 | relative cell viability (MDA-MB-231): 0.89

CN1c2ccccc2C(=O)Nc2cnc(Nc3ccc(N4CCC(O)CC4)cc3)nc21 + CCOc1ccccc1-n1c(C(C)N2CCN(C(=O)COc3ccc(Cl)cc3)CC2)nc2ccccc2c1=O [erastin]
relative cell viability (HCC1937): 0.205 | relative cell viability (MDA-MB-231): 0.644

COCCNC(=O)Nc1ccc2nc(-c3cccs3)c(-c3cccs3)nc2c1 [Ac-CoA Synthase Inhibitor1] + CCOc1ccccc1-n1c(C(C)N2CCN(C(=O)COc3ccc(Cl)cc3)CC2)nc2ccccc2c1=O [erastin]
relative cell viability (HCC1937): 0.597 | relative cell viability (MDA-MB-231): 0.669

COc1ccc(-c2coc3cc(O)cc(O)c3c2=O)cc1 [Biochanin A] + CCOc1ccccc1-n1c(C(C)N2CCN(C(=O)COc3ccc(Cl)cc3)CC2)nc2ccccc2c1=O [erastin]
relative cell viability (HCC1937): 0.589 | relative cell viability (MDA-MB-231): 0.559

COc1ccc(CN2CCC(c3ccc4nc(C(=O)N5CCN(Cc6ccc(C(F)(F)F)cc6)CC5)[nH]c4c3)CC2)cn1 + CCOc1ccccc1-n1c(C(C)N2CCN(C(=O)COc3ccc(Cl)cc3)CC2)nc2ccccc2c1=O [erastin]
relative cell viability (HCC1937): 0.569 | relative cell viability (MDA-MB-231): 0.585

CCC1=N[C@H]2C[C@@]3(C(=O)N(OC)c4ccccc43)[C@H]3CC1[C@@H]2CO3 [Humantenmine] + CCOc1ccccc1-n1c(C(C)N2CCN(C(=O)COc3ccc(Cl)cc3)CC2)nc2ccccc2c1=O [erastin]
relative cell viability (HCC1937): 0.573 | relative cell viability (MDA-MB-231): 0.63
